Unmarked numbers belong to inactive results. Results filed as inconclusive are left out. A call without a number means that no potency is given here. The source made the active and inactive calls. Calls come from the whole dose curve; as a rule, active = well fitted inhibition curve with a large enough effect; inconclusive = small, poorly fitted or top-dose-only effect; inactive = flat fitted curve, though single readings scatter. Where a SMILES comes first, the peptide text is derived from it.
Each molecule was assayed against Phospholipid hydroperoxide glutathione peroxidase GPX4 (Homo sapiens) (UniProt P36969) (assay: Primary qHTS Assay for Inhibitors of Recombinant Selenoprotein Glutathione Peroxidase 4 (GPX4) (AID 1845192; note: nearly all actives have a fitted effect of over 65% in size)). Settings: recombinant GPX4, GR-coupled NADPH fluorescence, 15 min; series mostly up to 27.8 µM.
Method in brief: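 NADPH consumption, followed by fluorescence at 340/450 nm between 0 and 15 min, reports GPX4 activity via coupled glutathione reductase (100 nM). Enzyme 200 nM was pre-exposed to compound 30 min; 0.5 mM cumene hydroperoxide and 1 mM GSH served as substrates.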

Phospholipid hydroperoxide glutathione peroxidase GPX4 (Homo sapiens), sequence (P36969 whole entry, looked up): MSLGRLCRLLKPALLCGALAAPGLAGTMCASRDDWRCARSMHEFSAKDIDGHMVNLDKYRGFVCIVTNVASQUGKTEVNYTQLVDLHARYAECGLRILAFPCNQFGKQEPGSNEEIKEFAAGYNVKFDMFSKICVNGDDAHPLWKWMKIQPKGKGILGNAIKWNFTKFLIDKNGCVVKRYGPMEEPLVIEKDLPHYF

Row | SMILES | Potency
1 | CC(C)=CCc1c(O)cc2oc3cc(C)cc(O)c3c2c1C | inactive
2 | C[C@H](/C=C/[C@@]1(O)[C@H](C)CC(=O)CC1(C)C)O[C@@H]1O[C@H](CO[C@@H]2OC[C@@H](O)[C@H](O)[C@H]2O)[C@@H](O)[C@H](O)[C@H]1O | inactive
3 | CN1CCN(C(=O)c2cc3cc(Cl)ccc3[nH]2)CC1 | inactive
4 | C=C1C(=O)OC2CC(COC(=O)C(C)C)=C(C(C)CCCOC(C)=O)[C@@H](OC(C)=O)C12 (stereo partly drawn) | inactive
5 | OCC(O)C(c1c[nH]c2ccccc12)c1c[nH]c2ccccc12 (stereo not drawn) | inactive
6 | C[C@@H]1O[C@@H](O[C@@H]2[C@@H](O)[C@H](O[C@H]3[C@H](O[C@H]4CC[C@@]5(C)C(CC[C@]6(C)C5CC=C5[C@@H]7CC(C)(C)CC[C@]7(C(=O)O[C@@H]7O[C@H](CO)[C@@H](O)[C@H](O)[C@H]7O)CC[C@]56C)C4(C)C)O[C@H](C(=O)O)[C@@H](O)[C@@H]3O)OC[C@H]2O)[C@H](O)[C@H](O)[C@H]1O (stereo partly drawn) | inactive
7 | CC1(C(=O)O)CCCC2(C)C3CCC4CC3(CCC12)CC4C(=O)O (stereo not drawn) | inactive
8 | CC(=O)OC[C@]12[C@@H](OC(=O)c3ccoc3)C[C@@H]3[C@@H](OC(C)=O)[C@]1(OC3(C)C)[C@@](C)(O)C[C@H](OC(=O)c1ccoc1)[C@@H]2OC(=O)c1ccoc1 | inactive
9 | O=C(O)Cn1nnc(-c2ccc(CN(CCCCOc3ccc(CN4CCCC4)cc3)CCc3ccccc3)cc2)n1 | inactive

These molecules were tested against Luciferin 4-monooxygenase (Photinus pyralis) (UniProt P08659) (assay: Primary firefly luciferase (FLuc) qHTS assay for identification of artifact compounds. (AID 1845220; note: nearly all actives have a fitted effect of over 60% in size; note: potency is the fitted concentration of half-maximal effect)). Settings: purified firefly luciferase, luminescence, 5 min; series mostly up to 54.1 µM.
Method in brief: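 Cell-free, 1536-well qHTS. Buffer pH 7.6 with 0.01% Tween-20 and 0.05% BSA; 10 uM D-luciferin, 10 uM ATP; 10 nM P. pyralis luciferase; luminescence after 5 min.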

Row | SMILES | Potency | activity change, negative = inhibition | outcome
10 | Cc1[nH]c2ccccc2c1CC(=O)N[C@@H](Cc1ccccc1)C(=O)N(C)c1ccccc1 | inactive |  | 
11 | CC1(C)C=Cc2c(ccc3c2[N+]([O-])=C2C3(O)CC34NC(=O)C5(CCCN5C3=O)CC4C2(C)C)O1 (stereo not drawn) | inactive |  | 
12 | COc1cc2c(c(OC)c1O)C(c1ccc(O)cc1)C1C(=O)OC3C(COC(=O)C1=C2)OC(CO)(OC1OC(COC(=O)/C=C/c2ccc(OC4OC(C)C(O)C(O)C4O)cc2)C(O)C(O)C1O)C3O (stereo not drawn) |  | -10.6% [at 11.6 µM] | 
13 | C#CCCCn1cc(-c2cccc3c2N[C@@H](C)CC(=O)N3)cn1 | inactive |  | 
14 | C=C[C@H]1[C@H](O[C@@H]2O[C@H](CO)[C@@H](O)[C@H](O)[C@H]2O)OC=C2C(=O)N3Cc4c([nH]c5ccccc5c4=O)[C@@H]3C[C@H]21 | inactive |  | 
15 | C/C(=C\CCC1(C)C2CC3C(C2)C31C)C(=O)O (stereo not drawn) | inactive |  | 
16 | c1ccc2c(Nc3nnc(-c4ccncc4)s3)cccc2c1 | 7.57 µM (active) |  | 
17 | C/C(=C\C1CCC(C)C2CCC3(C)OC123)C(=O)O (stereo not drawn) | inactive |  | 
18 | COC(=O)C1=CO[C@@H](O[C@@H]2O[C@H](CO)[C@@H](O)[C@H](O)[C@H]2O)[C@@H]2C(C)CC(=O)[C@]12O (stereo partly drawn) | inactive |  | 
19 | CC1=C[C@@H]2[C@H]3[C@@H]4O[C@@](C)(CC[C@H]4O)[C@H]3CC(=O)[C@]23C(=O)N[C@@H](CC(C)C)[C@@H]3[C@@H]1C | inactive |  | 
20 | C[C@@H]1O[C@@H](O[C@H]2[C@H](O)[C@@H](O)[C@H](OC[C@H]3O[C@@H](OC(=O)[C@]45CCC(C)(C)C[C@H]4C4=CCC6[C@@]7(C)C[C@@H](O)[C@H](O)[C@@](C)(CO)C7[C@H](O)C[C@@]6(C)[C@]4(C)CC5)[C@H](O)[C@@H](O)[C@@H]3O)O[C@@H]2CO)[C@H](O)[C@H](O)[C@H]1O (stereo partly drawn) |  | 0.345% [at 11.6 µM] | 
21 | C[C@H]1[C@H](C)CC[C@]2(C(=O)O)CC[C@]3(C(=O)O)C(=CCC4[C@@]5(C)CC[C@H](O[C@@H]6O[C@@H](C)[C@H](O)[C@@H](O)[C@H]6O)C(C)(C)C5CC[C@]43C)[C@H]12 (stereo partly drawn) | inactive |  | 
22 | O=C(O)C(Cc1ccccc1)NC(=O)C1CCCN1 (stereo not drawn) (H-Pro-Phe-OH; configuration not given here) | inactive |  | 
23 | CC(C)CC(=O)NCCn1cc(C(=O)O)c(=O)cc1C(O)c1ccccc1 (stereo not drawn) | inactive |  | 
24 | CC(=O)O[C@@H]1C(=O)C(C)=C(CCC(C)CC(=O)O)[C@@]2(C)CCCC(C)(C)C12 (stereo partly drawn) | inactive |  | 
25 | O=C(O)/C=C/c1ccc(O[C@@H]2O[C@H](CO)[C@@H](O)[C@H](O)[C@H]2O)cc1 | inactive |  | 
26 | COc1c2cc(c(O)c1OC)CCCCC(O)CCc1ccc(O)c-2c1 (stereo not drawn) | inactive |  | 
27 | OC[C@H]1O[C@@H](OC[C@H]2O[C@@H](OCc3ccccc3)[C@H](O)[C@@H](O)[C@@H]2O)[C@H](O)[C@@H](O)[C@@H]1O | inactive |  | 
28 | CC/C=C/C(O)C(O)C1=C(C)C(=O)C2(O1)C(=O)NC(OC)(C(=O)c1ccccc1)C2O (stereo not drawn) | inactive |  | 
29 | Cc1occc(=O)c1O[C@@H]1O[C@H](CO[C@@H]2OC[C@](O)(CO)[C@H]2O)[C@@H](O)[C@H](O)[C@H]1O | inactive |  | 

Row | SMILES | Potency | activity change, negative = inhibition | outcome
30 | COc1ccc(C2OCC3C(c4cc(OC)c5c(c4)OCO5)OCC23)cc1OC (stereo not drawn) | inactive |  | 
31 | C[C@]1(OC(=O)/C=C/c2ccc(O)cc2)C[C@@H](O)[C@]2(O)C=CO[C@@H](O[C@@H]3O[C@H](CO)[C@@H](O)[C@H](O)[C@H]3O)C12 (stereo partly drawn) | inactive |  | 
32 | CC(=O)N[C@H]1[C@H](O[C@H]2CC[C@]3(C)C4CC=C5[C@@H]6CC(C)(C)CC[C@]6(C(=O)O)[C@H](O)C[C@@]5(C)[C@]4(C)CC[C@H]3C2(C)C)O[C@H](CO)[C@@H](O)[C@@H]1O (stereo partly drawn) | inactive |  | 
33 | COc1cc(C(C)=O)ccc1O[C@@H]1O[C@H](CO)[C@@H](O)[C@H](O)[C@H]1O | inactive |  | 
34 | CCCCC(=O)N1c2ccccc2NC2=C(C(=O)CCC2)C1c1ccccc1Cl (stereo not drawn) | inactive |  | 
35 | CC(=O)/C=C/C1(O)C(C)CC(O[C@@H]2O[C@H](CO)[C@@H](O)[C@H](O)[C@H]2O)CC1(C)C (stereo partly drawn) | inactive |  | 
36 | CCC1OC(=O)C(C)CC(C)C(=O)/C(C)=C/C(C)C(=O)/C=C/C1(C)O (stereo not drawn) | inactive |  | 
37 | COc1cc(C)c(C(=O)O[C@@H]2[C@H](O)[C@@H](CO)O[C@H]2n2ccc(=O)[nH]c2=O)c(OC)c1 | inactive |  | 
38 | C/C=C1/CC2C(=O)Nc3cc(O)c(OC)cc3C(=O)N2C1 (stereo not drawn) | inactive |  | 
39 | COc1ccc(O[C@@H]2O[C@H](CO)[C@@H](O)[C@H](O)[C@H]2O)cc1OC | inactive |  | 
40 | CC(C)=CCc1c(O)cc2oc3cc(C)cc(O)c3c2c1C | 12 µM (active) |  | 
41 | C[C@H](/C=C/[C@@]1(O)[C@H](C)CC(=O)CC1(C)C)O[C@@H]1O[C@H](CO[C@@H]2OC[C@@H](O)[C@H](O)[C@H]2O)[C@@H](O)[C@H](O)[C@H]1O | inactive |  | 
42 | CN1CCN(C(=O)c2cc3cc(Cl)ccc3[nH]2)CC1 | inactive |  | 
43 | C=C1C(=O)OC2CC(COC(=O)C(C)C)=C(C(C)CCCOC(C)=O)[C@@H](OC(C)=O)C12 (stereo partly drawn) | inactive |  | 
44 | OCC(O)C(c1c[nH]c2ccccc12)c1c[nH]c2ccccc12 (stereo not drawn) | inactive |  | 
45 | C[C@@H]1O[C@@H](O[C@@H]2[C@@H](O)[C@H](O[C@H]3[C@H](O[C@H]4CC[C@@]5(C)C(CC[C@]6(C)C5CC=C5[C@@H]7CC(C)(C)CC[C@]7(C(=O)O[C@@H]7O[C@H](CO)[C@@H](O)[C@H](O)[C@H]7O)CC[C@]56C)C4(C)C)O[C@H](C(=O)O)[C@@H](O)[C@@H]3O)OC[C@H]2O)[C@H](O)[C@H](O)[C@H]1O (stereo partly drawn) |  |  | inactive [at 11.6 µM]
46 | CC1(C(=O)O)CCCC2(C)C3CCC4CC3(CCC12)CC4C(=O)O (stereo not drawn) | inactive |  | 
47 | CC(=O)OC[C@]12[C@@H](OC(=O)c3ccoc3)C[C@@H]3[C@@H](OC(C)=O)[C@]1(OC3(C)C)[C@@](C)(O)C[C@H](OC(=O)c1ccoc1)[C@@H]2OC(=O)c1ccoc1 | inactive |  | 
48 | O=C(O)Cn1nnc(-c2ccc(CN(CCCCOc3ccc(CN4CCCC4)cc3)CCc3ccccc3)cc2)n1 | inactive |  | 
